Tests used:
Test in all cases: SPOT peptide array binding signal intensity (averaged, normalized) (arbitrary units (background-subtracted, floor 0; scale differs between SH3 domains)); higher = stronger binding of the SH3 domain to the peptide
AgAbp1 = molecular target: AgAbp1
Outline: (§1)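 GST-fused SH3 domains, from four yeast species, were produced in E. coli BL21(DE3) and captured on glutathione Sepharose. Membranes of cellulose carrying synthetic 15-mer peptides, in which cysteines had been replaced by serines, were exposed to each domain at 10 μg/ml overnight at 4°C in TBS-based blocking buffer. After anti-GST antibody, an HRP anti-mouse secondary and luminol, spots were imaged and quantified using Genespotter. Binding signal is normalized and background-subtracted spot intensity, averaged over replicates, in arbitrary units that differ between domains.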

AgBbc1 = molecular target: AgBbc1
Outline: as §1

AgBem1-D1 = molecular target: AgBem1-D1
Outline: as §1

AgBzz1-D1 = molecular target: AgBzz1-D1
Outline: as §1

AgBzz1-D2 = molecular target: AgBzz1-D2
Outline: as §1

AgCyk3 = molecular target: AgCyk3
Outline: as §1

AgFus1 = molecular target: AgFus1
Outline: as §1

AgHof1 = molecular target: AgHof1
Outline: as §1

AgHse1 = molecular target: AgHse1
Outline: as §1

AgLsb1 = molecular target: AgLsb1
Outline: as §1

AgLsb4 = molecular target: AgLsb4
Outline: as §1

AgMyo5 = molecular target: AgMyo5
Outline: as §1

AgNbp2 = molecular target: AgNbp2
Outline: as §1

AgRvs167 = molecular target: AgRvs167
Outline: as §1

AgSho1 = molecular target: AgSho1
Outline: as §1

AgSla1-D1-D2 = molecular target: AgSla1-D1-D2
Outline: as §1

AgSla1-D3 = molecular target: AgSla1-D3
Outline: as §1

CaAbp1-D1 = molecular target: CaAbp1-D1
Outline: as §1

CaAbp1-D2 = molecular target: CaAbp1-D2
Outline: as §1

CaBbc1 = molecular target: CaBbc1
Outline: as §1

CaBem1-D1 = molecular target: CaBem1-D1
Outline: as §1

CaBzz1-D1 = molecular target: CaBzz1-D1
Outline: as §1

CaBzz1-D2 = molecular target: CaBzz1-D2
Outline: as §1

CaCyk3 = molecular target: CaCyk3
Outline: as §1

CaFus1 = molecular target: CaFus1
Outline: as §1

CaHof1 = molecular target: CaHof1
Outline: as §1

CaHse1 = molecular target: CaHse1
Outline: as §1

CaLsb1 = molecular target: CaLsb1
Outline: as §1

CaLsb4 = molecular target: CaLsb4
Outline: as §1

CaMyo5 = molecular target: CaMyo5
Outline: as §1

CaNbp2 = molecular target: CaNbp2
Outline: as §1

CaRvs167 = molecular target: CaRvs167
Outline: as §1

CaRvs167-3 = molecular target: CaRvs167-3
Outline: as §1

CaSho1 = molecular target: CaSho1
Outline: as §1

CaSla1-D1-D2 = molecular target: CaSla1-D1-D2
Outline: as §1

CaSla1-D3 = molecular target: CaSla1-D3
Outline: as §1

ScAbp1 = molecular target: ScAbp1
Outline: as §1

VATSTSPKLPPRGKQ
SPOT peptide array binding signal intensity (AgAbp1): 3
SPOT peptide array binding signal intensity (AgBbc1): 548
SPOT peptide array binding signal intensity (AgBem1-D1): 8.5
SPOT peptide array binding signal intensity (AgBzz1-D1): 84
SPOT peptide array binding signal intensity (AgBzz1-D2): 100
SPOT peptide array binding signal intensity (AgCyk3): ≤ 0
SPOT peptide array binding signal intensity (AgFus1): 5
SPOT peptide array binding signal intensity (AgHof1): 9.5
SPOT peptide array binding signal intensity (AgHse1): 24
SPOT peptide array binding signal intensity (AgLsb1): 290
SPOT peptide array binding signal intensity (AgLsb4): 4510
SPOT peptide array binding signal intensity (AgMyo5): ≤ 0
SPOT peptide array binding signal intensity (AgNbp2): 4
SPOT peptide array binding signal intensity (AgRvs167): 745
SPOT peptide array binding signal intensity (AgSho1): 18
SPOT peptide array binding signal intensity (AgSla1-D1-D2): 3.5
SPOT peptide array binding signal intensity (AgSla1-D3): 1.5
SPOT peptide array binding signal intensity (CaAbp1-D1): 87
SPOT peptide array binding signal intensity (CaAbp1-D2): 79.5
SPOT peptide array binding signal intensity (CaBbc1): 521
SPOT peptide array binding signal intensity (CaBem1-D1): 19.5
SPOT peptide array binding signal intensity (CaBzz1-D1): 93
SPOT peptide array binding signal intensity (CaBzz1-D2): 96.5
SPOT peptide array binding signal intensity (CaCyk3): ≤ 0
SPOT peptide array binding signal intensity (CaFus1): 80
SPOT peptide array binding signal intensity (CaHof1): 0.5
SPOT peptide array binding signal intensity (CaHse1): 37
SPOT peptide array binding signal intensity (CaLsb1): 1
SPOT peptide array binding signal intensity (CaLsb4): 3500
SPOT peptide array binding signal intensity (CaMyo5): 4.75
SPOT peptide array binding signal intensity (CaNbp2): 2
SPOT peptide array binding signal intensity (CaRvs167): 1970
SPOT peptide array binding signal intensity (CaRvs167-3): ≤ 0
SPOT peptide array binding signal intensity (CaSho1): 13
SPOT peptide array binding signal intensity (CaSla1-D1-D2): 32
SPOT peptide array binding signal intensity (CaSla1-D3): ≤ 0
SPOT peptide array binding signal intensity (ScAbp1): 21.5

— the supplement of paper PMC4466140
